Compound activity deposited in PubChem BioAssay by The Scripps Research Institute Molecular Screening Center.
DAX1 inh-1: blocks DAX1 repression of SF-1 activated StAR promoter | HEK293T StAR-luciferase reporter, SF-1/DAX-1 repression relief | inhibition, % at 6.8 µM | hit rate 1.1% among 370,000;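 active = inhibition above the mean over all tested compounds plus 3 SD, cut at about 3.6% in these data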;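 note: 0% = DAX-1 cells with DMSO and 100% = cells lacking DAX-1 with DMSO; higher inhibition means more luminescence from relief of DAX-1 repression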
ssDAF12 agonist: activators of S. stercoralis DAF-12 nuclear receptor; HEK293 ssDAF-12/GRIP1 lit1-tk-luc reporter, luminescence; % of 3 µM dafachronic acid response; hit rate 1% among 370,000; activation, % at 6.8 µM;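 active = activation above the mean over all tested compounds plus 3 SD, cut at about 0.9% in these data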;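 note: 0% = DMSO-only wells and 100% = 3 µM delta7-dafachronic acid wells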
hgDAF12 agonist: agonists of H. glycines DAF-12 nuclear receptor; HEK293 GAL4-hgDAF12 UAS-luciferase reporter, agonist luminescence; normalized to butyrate control; activation, % at 6.8 µM; hit rate 1.8% among 370,000; AID 687014;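 active = activation above a cutoff set at the mean of all screened compounds plus 3 SD, cut at about 10% in these data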;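 note: 0% = DMSO wells and 100% = sodium butyrate wells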
Wee1 degr inh: inhibitors of human Wee1 degradation; HeLa Luc-Wee1K328M stability, luciferase luminescence; 100% = proteasome inhibitor MG132 effect; P30291; hit rate 1.2% among 220,000; reporter increase, % at 5 µM;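 active = activation above the mean of all tested compounds plus 3 SD, set per screening run, cut at about 8.8% in these data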;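 note: cells exposed to compound for 20 h before luminescence read; 0% = DMSO alone and 100% = MG132 at 30 µM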
DAX1 inh-2: inhibits human nuclear receptor DAX1; HEK293 Gal4-DAX1 luciferase reporter, luminescence; hit rate 0.99% among 340,000; P51843; inhibition, % at 6.75 µM;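 active = inhibition above the mean over all tested compounds plus 3 SD, cut at about 4.2% in these data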;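 note: 0% = DAX1-transfected cells with DMSO and 100% = empty-vector control cells with DMSO; inhibition shows as a rise in luminescence from relieved DAX1 repression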
hcDAF12 agonist: H. contortus DAF-12 activation, primary screen. HEK293 hcDAF-12 lit1-tk-luc reporter, luminescence; 0% DMSO, 100% Δ7-dafachronic acid. activation, % at 6.8 µM. hit rate 1.4% among 370,000. AID 652067;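 active = activation above the mean of all tested compounds plus 3 SD, cut at about 5.5% in these data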;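 note: 100% = response to 3 µM Δ7-dafachronic acid high control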
LXRb hcDAF ctr: activates human LXR-beta, counter-screen for hcDAF-12 agonists; shares compounds with hcDAF12 agonist; HEK293 Gal4-LXR tk-luc reporter, luminescence, 24 h; normalized: DMSO 0%, positive control 100%; activation, % at 6.8 µM; 3,400 tested, under 10 active; AID 743027;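 active = mean percent activation of the reporter above a cutoff set as the average over tested compounds plus their standard deviation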
Target sequence (P55055 whole entry, looked up, the tested form may be a part): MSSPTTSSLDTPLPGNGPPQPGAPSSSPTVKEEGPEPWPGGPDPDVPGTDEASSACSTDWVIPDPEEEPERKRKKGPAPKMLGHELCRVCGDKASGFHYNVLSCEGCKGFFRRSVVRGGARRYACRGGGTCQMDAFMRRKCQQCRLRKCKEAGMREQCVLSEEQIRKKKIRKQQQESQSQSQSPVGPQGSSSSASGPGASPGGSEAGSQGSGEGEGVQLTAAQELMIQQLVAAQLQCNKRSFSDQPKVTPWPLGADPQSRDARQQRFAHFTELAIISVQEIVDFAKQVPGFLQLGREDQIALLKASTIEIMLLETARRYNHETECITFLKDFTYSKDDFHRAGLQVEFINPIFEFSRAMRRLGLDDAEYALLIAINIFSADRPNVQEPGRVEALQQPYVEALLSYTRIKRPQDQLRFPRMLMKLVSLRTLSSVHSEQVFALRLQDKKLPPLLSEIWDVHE
hcDAF12 conf: confirmation of H. contortus DAF-12 agonists. shares compounds with hcDAF12 agonist. HEK293 hcDAF-12 lit1-tk-luc reporter, luminescence; % of Δ7-dafachronic acid response. activation, % at 6.8 µM. hit rate 61% among 3,400. AID 743032;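 active = mean activation across triplicate tests above the threshold derived from the earlier primary screen, cut at about 5.5% in these data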;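 note: 0% = DMSO only wells and 100% = 3 µM Δ7-dafachronic acid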
* hit, by the source's call; . = no result shown. Hits are enriched below; roughly 4.6% of the tested compounds scored in any of these assays.

SMILES	DAX1 inh-1	ssDAF12 agonist	hgDAF12 agonist	Wee1 degr inh	DAX1 inh-2	hcDAF12 agonist	LXRb hcDAF ctr	hcDAF12 conf
CC1CCC(NC(=O)CSc2nnnn2C)CC1 (centres undefined)	-0.4	-0.5	0.9	.	-0.1	-0.1	.	.
O=C(Nc1ccccc1)c1cnc2ccccc2n1	2.1	1.1*	10.6*	-1.4	-0.6	7.5*	0.7	7.4*
COc1ccc(-c2cc(-c3ccccc3O)[nH]n2)cc1	3.7*	4.4*	21.8*	0.5	2.1	19.5*	2.6	23.1*
O=C(c1ccccc1)N1CCc2ccccc21	-0.4	-1.1	0.8	0.2	-0.6	0.2	.	.
Cc1cc(=O)[nH]c(N/N=C/c2ccc(N(C)C)cc2)n1	0.4	-1.2	1.4	-0.6	0.3	-0.6	.	.
CN(Cc1ccccc1)C(=O)c1ccc(Cc2cn(C)c3ccccc23)nc1	-0.9	-0.7	-2.8	.	.	1.8	.	.
CC(=O)c1cccc(N=C2C(=O)Nc3ccccc32)c1	0.6	-0.1	1.7	0.7	0.0	6.6*	-0.2	2.2
CCCn1c(=N)n(CC(=O)c2cccs2)c2ccccc21	-0.1	-1.3	-2.5	-1.7	-0.6	-3.7	.	.
CC(C)C[C@H](NC1(C(=O)NC2CCCCC2)CCN(C(=O)OC(C)(C)C)CC1)C(=O)NCCc1c[nH]c2ccccc12	.	0.7	-1.4	.	.	0.5	.	.
CCOc1ccc2cc(C3CC(c4ccco4)=NN3S(C)(=O)=O)c(Cl)nc2c1 (centres undefined)	-0.8	-1.2	-4.0	-0.8	-0.1	-1.2	.	.
C[C@H](CO)N1C[C@H](C)[C@@H](CN(C)S(=O)(=O)c2cccs2)Oc2c(NS(=O)(=O)c3cn(C)cn3)cccc2C1=O	-0.3	-0.9	1.5	.	1.2	-1.4	.	.
COc1ccc(Nc2nnc(SCC(=O)c3cc4ccccc4o3)s2)cc1	2.2	2.0*	5.6	1.6	4.1	10.0*	0.0	5.2
CC(=O)c1ccc(NC(=O)c2onc(C)c2Cl)cc1	2.6	-0.3	9.4	.	0.1	7.8*	1.1	6.4*
Fc1cccc(F)c1/C=N/Nc1ccccn1	1.5	1.5*	13.2*	-0.3	5.2*	7.1*	0.5	10.0*
Cc1ccc(-c2cc(-c3ccc(F)cc3)n[nH]2)c(O)c1	2.4	4.8*	18.1*	.	11.8*	20.1*	1.8	17.9*
COc1cc(C(=O)N2CCCC(c3cc(C(=O)NCc4ccccc4)no3)C2)cc(OC)c1C (centres undefined)	-1.1	-1.1	-1.1	.	.	-2.5	.	.
CSCCC(NC(=O)c1ccccc1Br)C(=O)N1CCCC(C(F)(F)F)C1 (centres undefined)	-0.1	0.0	-0.9	.	0.5	-0.8	.	.
Cc1ccc(-c2nnc(SCC#CCOC(=O)c3cccs3)o2)cc1	0.1	-0.9	3.2	1.5	-0.8	0.6	.	.
O=P(O)(Cc1ccccc1)c1ccccc1	0.1	-1.3	0.5	.	1.6	-1.4	.	.
O=C(Nc1nc2c(s1)CCCC2)c1cccs1	3.0	0.7	9.6	2.0	-1.5	9.5*	1.3	6.1*
CC(=O)N(NC(=O)c1ccc(C)cc1)C1CC(=O)N(c2ccccc2Cl)C1=O (centres undefined)	-0.7	-1.6	-2.4	-0.8	0.3	8.6*	-0.2	1.6
CCOC(=O)Nc1ccc2c3c(cccc13)-c1ccccc1-2	4.2*	0.5	7.2	.	1.5	8.2*	0.1	7.7*
O=C(NCc1ccccc1)C(CCc1ccccc1)n1c(=O)c(-c2ccccc2)nc2ccccc21 (centres undefined)	-0.1	-1.1	0.4	.	.	-1.5	.	.
CCCCN(C)CCCNC(=O)c1cc(Nc2ccc(OC)c(OC)c2)nc2ccccc12	1.2	0.4	0.6	.	-0.1	7.8*	-0.2	1.1
CSc1ccccc1OCc1cc(C(=O)NCc2ccc(C)s2)no1	0.1	-1.1	1.5	.	0.2	1.3	.	.
